Results: PubChem BioAssay AID1159580 (chemical genetic matrix, 2015)
About 2,000 (36%) of roughly 5,500 compounds were called active. Roughly 18% stayed inconclusive and do not appear here. Rule as the data show it: active = normalized growth mostly below about 0.91 (no sharp cut-off); inconclusive = no clear call, values can overlap the other calls; inactive = mostly above about 0.92. The list shows a part of the results.

Assay: chemical genetic growth profiling, strain panel (AID 1159580);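 also: tested at 20 µM; growth read once vehicle control cultures reached saturation at 30 °C; 1 = growth at the plate median or of vehicle wells; lower values mean less growth of the strain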
Details: growth OD

Measured: normalized growth

COC(=O)C(C)c1ccc(C(=O)c2cccs2)cc1 (configuration not stated)
active: S. cerevisiae deletion strains, locus YNL307C, strain MCK1, stronger effect = lower value 0.819 | S. cerevisiae deletion strains, locus YOR184W, strain ser1, stronger effect = lower value 0.747
inactive: S. cerevisiae deletion strains, locus YJR075W, strain HOC1, stronger effect = lower value 1.07 | S. cerevisiae deletion strains, locus YKL009W, strain mrt4, stronger effect = lower value 0.905 | S. cerevisiae deletion strains, locus YKL068W, stronger effect = lower value 0.967 | S. cerevisiae deletion strains, locus YKL085W, strain MDH1 (second series), stronger effect = lower value 0.941 | S. cerevisiae deletion strains, locus YKL085W, strain MDH1, stronger effect = lower value 0.941 | S. cerevisiae deletion strains, locus YKL160W, strain elf1, stronger effect = lower value 1 | S. cerevisiae deletion strains, locus YKL190W, strain CNB1, stronger effect = lower value 0.997 | S. cerevisiae deletion strains, locus YKR001C, strain vps1, stronger effect = lower value 0.936 | S. cerevisiae deletion strains, locus YKR026C, strain gcn3, stronger effect = lower value 1 | S. cerevisiae deletion strains, locus YKR091W, strain srl3, stronger effect = lower value 1.01 | S. cerevisiae deletion strains, locus YLL001W, strain dnm1, stronger effect = lower value 1.01 | S. cerevisiae deletion strains, locus YLL026W, stronger effect = lower value 1.01 | S. cerevisiae deletion strains, locus YLL041C, strain sdh2, stronger effect = lower value 1.01 | S. cerevisiae deletion strains, locus YLR027C, strain aat2, stronger effect = lower value 1.01 | S. cerevisiae deletion strains, locus YLR039C, strain RIC1, stronger effect = lower value 0.862 | S. cerevisiae deletion strains, locus YLR058C, strain SHM2, stronger effect = lower value 0.989 | S. cerevisiae deletion strains, locus YLR102C, strain apc9, stronger effect = lower value 0.966 | S. cerevisiae deletion strains, locus YLR113W, strain HOG1, stronger effect = lower value 0.943 | S. cerevisiae deletion strains, locus YLR221C, strain rsa3, stronger effect = lower value 0.978 | S. cerevisiae deletion strains, locus YLR258W, strain gsy2, stronger effect = lower value 1.02 | S. cerevisiae deletion strains, locus YLR262C, strain YPT6 (second series), stronger effect = lower value 0.998 | S. cerevisiae deletion strains, locus YLR262C, strain YPT6, stronger effect = lower value 0.842 | S. cerevisiae deletion strains, locus YLR268W, strain sec22, stronger effect = lower value 0.956 | S. cerevisiae deletion strains, locus YLR320W, strain mms22, stronger effect = lower value 1.01 | S. cerevisiae deletion strains, locus YLR330W, strain CHS5, stronger effect = lower value 0.979 | S. cerevisiae deletion strains, locus YLR342W, strain FKS1 (second series), stronger effect = lower value 0.881 | S. cerevisiae deletion strains, locus YLR342W, strain FKS1, stronger effect = lower value 1.02 | S. cerevisiae deletion strains, locus YLR357W, strain rsc2, stronger effect = lower value 1.02 | S. cerevisiae deletion strains, locus YLR370C, strain arc18, stronger effect = lower value 1.01 | S. cerevisiae deletion strains, locus YLR371W, strain rom2, stronger effect = lower value 0.958 | S. cerevisiae deletion strains, locus YLR384C, strain iki3, stronger effect = lower value 1.01 | S. cerevisiae deletion strains, locus YLR418C, strain cdc73, stronger effect = lower value 1.06 | S. cerevisiae deletion strains, locus YML016C, strain PPZ1, stronger effect = lower value 0.993 | S. cerevisiae deletion strains, locus YML032C, strain rad52, stronger effect = lower value 0.934 | S. cerevisiae deletion strains, locus YML120C, strain ndi1, stronger effect = lower value 1.01 | S. cerevisiae deletion strains, locus YML124C, strain tub3, stronger effect = lower value 0.958 | S. cerevisiae deletion strains, locus YMR058W, strain fet3, stronger effect = lower value 1.01 | S. cerevisiae deletion strains, locus YMR078C, strain ctf18, stronger effect = lower value 0.934 | S. cerevisiae deletion strains, locus YMR125W, strain sto1, stronger effect = lower value 1.02 | S. cerevisiae deletion strains, locus YMR129W, stronger effect = lower value 1.01 | S. cerevisiae deletion strains, locus YMR205C, strain PFK2, stronger effect = lower value 1.01 | S. cerevisiae deletion strains, locus YMR223W, strain ubp8, stronger effect = lower value 0.913 | S. cerevisiae deletion strains, locus YMR231W, strain pep5, stronger effect = lower value 0.996 | S. cerevisiae deletion strains, locus YMR263W, strain SAP30, stronger effect = lower value 1.01 | S. cerevisiae deletion strains, locus YMR307W, strain GAS1, stronger effect = lower value 0.973 | S. cerevisiae deletion strains, locus YNL067W, strain RPL9B, stronger effect = lower value 0.988 | S. cerevisiae deletion strains, locus YNL071W, strain lat1, stronger effect = lower value 1.01 | S. cerevisiae deletion strains, locus YNL128W, strain TEP1, stronger effect = lower value 1.03 | S. cerevisiae deletion strains, locus YNL153C, strain GIM3, stronger effect = lower value 1.02 | S. cerevisiae deletion strains, locus YNL183C, strain NPR1, stronger effect = lower value 0.912 | S. cerevisiae deletion strains, locus YNL209W, strain ssb2, stronger effect = lower value 1.01 | S. cerevisiae deletion strains, locus YNL233W, strain BNI4, stronger effect = lower value 1.01 | S. cerevisiae deletion strains, locus YNL248C, strain rpa49, stronger effect = lower value 1 | S. cerevisiae deletion strains, locus YNL250W, strain rad50, stronger effect = lower value 0.976 | S. cerevisiae deletion strains, locus YNL271C, strain bni1, stronger effect = lower value 0.939 | S. cerevisiae deletion strains, locus YNL298W, strain CLA4, stronger effect = lower value 0.932 | S. cerevisiae deletion strains, locus YNL322C, strain KRE1 (second series), stronger effect = lower value 1.01 | S. cerevisiae deletion strains, locus YNL322C, strain KRE1, stronger effect = lower value 0.991 | S. cerevisiae deletion strains, locus YNR049C, strain mso1, stronger effect = lower value 1.02 | S. cerevisiae deletion strains, locus YNR052C, strain pop2, stronger effect = lower value 0.945 | S. cerevisiae deletion strains, locus YOL006C, strain TOP1, stronger effect = lower value 0.921 | S. cerevisiae deletion strains, locus YOL012C, strain htz1 2.2 | S. cerevisiae deletion strains, locus YOL147C, strain pex11, stronger effect = lower value 0.97 | S. cerevisiae deletion strains, locus YOR001W, strain rrp6, stronger effect = lower value 0.983 | S. cerevisiae deletion strains, locus YOR061W, strain CKA2, stronger effect = lower value 0.985 | S. cerevisiae deletion strains, locus YOR069W, strain VPS5, stronger effect = lower value 0.986 | S. cerevisiae deletion strains, locus YOR070C, strain gyp1, stronger effect = lower value 1.01 | S. cerevisiae deletion strains, locus YOR080W, strain dia2, stronger effect = lower value 1.02 | S. cerevisiae deletion strains, locus YOR083W, strain WHI5, stronger effect = lower value 1 | S. cerevisiae deletion strains, locus YOR106W, strain vam3, stronger effect = lower value 0.995 | S. cerevisiae deletion strains, locus YOR136W, strain idh2, stronger effect = lower value 0.959 | S. cerevisiae deletion strains, locus YOR144C, strain elg1, stronger effect = lower value 0.96 | S. cerevisiae deletion strains, locus YOR231W, strain MKK1, stronger effect = lower value 0.954 | S. cerevisiae deletion strains, locus YOR265W, strain rbl2, stronger effect = lower value 1 | S. cerevisiae deletion strains, locus YOR270C, strain vph1, stronger effect = lower value 0.969 | S. cerevisiae deletion strains, locus YOR290C, strain snf2, stronger effect = lower value 1 | S. cerevisiae deletion strains, locus YOR316C, strain cot1, stronger effect = lower value 0.97 | S. cerevisiae deletion strains, locus YPL051W, strain arl3, stronger effect = lower value 1 | S. cerevisiae deletion strains, locus YPL055C, strain LGE1, stronger effect = lower value 1.04 | S. cerevisiae deletion strains, locus YPL078C, strain atp4, stronger effect = lower value 1.01 | S. cerevisiae deletion strains, locus YPL106C, strain sse1, stronger effect = lower value 1.01 | S. cerevisiae deletion strains, locus YPL240C, strain hsp82, stronger effect = lower value 1.02 | S. cerevisiae deletion strains, locus YPL241C, strain CIN2, stronger effect = lower value 0.995 | S. cerevisiae deletion strains, locus YPL256C, strain CLN2, stronger effect = lower value 0.962 | S. cerevisiae deletion strains, locus YPR119W, strain clb2, stronger effect = lower value 0.971 | S. cerevisiae deletion strains, locus YPR141C, strain kar3, stronger effect = lower value 0.968 | S. cerevisiae deletion strains, locus YPR163C, strain tif3, stronger effect = lower value 0.95 | S. cerevisiae deletion strains, locus YPR167C, strain met16, stronger effect = lower value 0.967 | S. cerevisiae deletion strains, strain wtn01, stronger effect = lower value 0.982 | S. cerevisiae strains, strain wild type, stronger effect = lower value 0.983
